Assay results reported in the supplement of paper PMC10849652.
Of roughly 7,900 targets only a part is listed; those with a hit were picked by preference. About 0.6% of all pairs of compound and target were hits. A number with no mark means an inactive call.

Tests used:
Assay in all cases: log2 fold change, soluble protein after heating vs DMSO (PISA); higher = thermal stabilisation; K562 cells, 10 uM, 30 min; active = over 0.2 and 3.5 SD of the protein, either way, in both replicates (recomputed)
[1] = compound: COC1=CC=C(C=C1)CN2C=CC3=C2C=C(C=C3)C(=O)NO
Procedure, shortened: (§1)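 Thermal stability values are relative to control samples and come from duplicates. They are expressed as log2 fold changes. For measurement, K562 cells (2×10^6 cells/mL) received 10 μM compound for 30 min, and aliquots were heated for 3 min over 48°C-58°C, pooled, and extracted at 4°C in PBS with 0.5% NP-40. Soluble protein, the supernatant after 21,000xg for 90 min, was quantified by TMTpro 16plex LC-MS/MS with equalised channel sums.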

filanesib = compound: CON(C)C(=O)N1N=C(c2cc(F)ccc2F)S[C@@]1(CCCN)c1ccccc1 [filanesib]
Procedure, shortened: as §1

zotarolimus = compound: CO[C@H]1C[C@@H]2CC[C@@H](C)[C@@](O)(O2)C(=O)C(=O)N2CCCC[C@H]2C(=O)O[C@H]([C@H](C)C[C@@H]2CC[C@H](n3cnnn3)[C@H](OC)C2)CC(=O)[C@H](C)/C=C(\C)[C@@H](O)[C@@H](OC)C(=O)[C@H](C)C[C@H](C)/C=C/C=C/C=C/1C [zotarolimus]
Procedure, shortened: as §1

idasanutlin = compound: COc1cc(C(=O)O)ccc1NC(=O)[C@@H]1N[C@@H](CC(C)(C)C)[C@](C#N)(c2ccc(Cl)cc2F)[C@H]1c1cccc(Cl)c1F [idasanutlin]
Procedure, shortened: as §1

alisertib = compound: COc1cc(Nc2ncc3c(n2)-c2ccc(Cl)cc2C(c2c(F)cccc2OC)=NC3)ccc1C(=O)O [alisertib]
Procedure, shortened: as §1

[2] = compound: COc1cc2nc(-c3cc(F)ccc3O)nc(N[C@@H]3CNC[C@H]3C(C)(C)O)c2cc1OC
Procedure, shortened: as §1

gefitinib = compound: COc1cc2ncnc(Nc3ccc(F)c(Cl)c3)c2cc1OCCCN1CCOCC1 [gefitinib]
Procedure, shortened: as §1

[3] = compound: COc1cccc2cc(-c3nc([C@H]4CC[C@H](C(=O)O)CC4)n4ncnc(N)c34)[nH]c12
Procedure, shortened: as §1

lapatinib = compound: CS(=O)(=O)CCNCc1ccc(-c2ccc3ncnc(Nc4ccc(OCc5cccc(F)c5)c(Cl)c4)c3c2)o1 [lapatinib]
Procedure, shortened: as §1

pictilisib = compound: CS(=O)(=O)N1CCN(Cc2cc3nc(-c4cccc5[nH]ncc45)nc(N4CCOCC4)c3s2)CC1 [pictilisib]
Procedure, shortened: as §1

[4] = compound: CS(=O)(=O)c1ccc(-c2cnc(N)c(C(=O)Nc3ccccc3)n2)cc1
Procedure, shortened: as §1

crizotinib = compound: C[C@@H](Oc1cc(-c2cnn(C3CCNCC3)c2)cnc1N)c1c(Cl)ccc(F)c1Cl [crizotinib]
Procedure, shortened: as §1

[5] = compound: C[C@@H]1COCCN1C2=NC(=NC(=C2)C3(CC3)S(=O)(=O)C)C4=C5C=CNC5=CC=C4
Procedure, shortened: as §1

[6] = compound: C[C@H](C1=CC=C(C=C1)C(=O)NC2=C3C=CNC3=NC=C2)N
Procedure, shortened: as §1

duvelisib = compound: C[C@H](Nc1ncnc2nc[nH]c12)c1cc2cccc(Cl)c2c(=O)n1-c1ccccc1 [duvelisib]
Procedure, shortened: as §1

gandotinib = compound: Cc1cc(Nc2cc(CN3CCOCC3)c3nc(C)c(Cc4ccc(Cl)cc4F)n3n2)n[nH]1 [gandotinib]
Procedure, shortened: as §1

tozasertib = compound: Cc1cc(Nc2cc(N3CCN(C)CC3)nc(Sc3ccc(NC(=O)C4CC4)cc3)n2)n[nH]1 [tozasertib]
Procedure, shortened: as §1

[7] = compound: Cc1cc(SCc2sc(-c3ccc(C(F)(F)F)cc3)nc2C)ccc1OCC(=O)O
Procedure, shortened: as §1

doramapimod = compound: Cc1ccc(-n2nc(C(C)(C)C)cc2NC(=O)Nc2ccc(OCCN3CCOCC3)c3ccccc23)cc1 [doramapimod]
Procedure, shortened: as §1

ispinesib = compound: Cc1ccc(C(=O)N(CCCN)[C@@H](c2nc3cc(Cl)ccc3c(=O)n2Cc2ccccc2)C(C)C)cc1 [ispinesib]
Procedure, shortened: as §1

Chain of UniProt Q9NUM4 (Q9NUM4 whole entry, looked up): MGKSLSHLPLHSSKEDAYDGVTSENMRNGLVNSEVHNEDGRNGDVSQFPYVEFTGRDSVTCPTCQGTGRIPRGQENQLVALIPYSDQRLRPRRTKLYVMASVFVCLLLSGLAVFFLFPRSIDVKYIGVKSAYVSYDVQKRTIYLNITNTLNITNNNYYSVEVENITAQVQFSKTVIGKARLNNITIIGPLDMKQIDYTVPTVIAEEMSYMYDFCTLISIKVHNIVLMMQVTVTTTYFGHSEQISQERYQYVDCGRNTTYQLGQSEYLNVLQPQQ
Chain of UniProt Q9Y4E8 (Q9Y4E8 whole entry, looked up): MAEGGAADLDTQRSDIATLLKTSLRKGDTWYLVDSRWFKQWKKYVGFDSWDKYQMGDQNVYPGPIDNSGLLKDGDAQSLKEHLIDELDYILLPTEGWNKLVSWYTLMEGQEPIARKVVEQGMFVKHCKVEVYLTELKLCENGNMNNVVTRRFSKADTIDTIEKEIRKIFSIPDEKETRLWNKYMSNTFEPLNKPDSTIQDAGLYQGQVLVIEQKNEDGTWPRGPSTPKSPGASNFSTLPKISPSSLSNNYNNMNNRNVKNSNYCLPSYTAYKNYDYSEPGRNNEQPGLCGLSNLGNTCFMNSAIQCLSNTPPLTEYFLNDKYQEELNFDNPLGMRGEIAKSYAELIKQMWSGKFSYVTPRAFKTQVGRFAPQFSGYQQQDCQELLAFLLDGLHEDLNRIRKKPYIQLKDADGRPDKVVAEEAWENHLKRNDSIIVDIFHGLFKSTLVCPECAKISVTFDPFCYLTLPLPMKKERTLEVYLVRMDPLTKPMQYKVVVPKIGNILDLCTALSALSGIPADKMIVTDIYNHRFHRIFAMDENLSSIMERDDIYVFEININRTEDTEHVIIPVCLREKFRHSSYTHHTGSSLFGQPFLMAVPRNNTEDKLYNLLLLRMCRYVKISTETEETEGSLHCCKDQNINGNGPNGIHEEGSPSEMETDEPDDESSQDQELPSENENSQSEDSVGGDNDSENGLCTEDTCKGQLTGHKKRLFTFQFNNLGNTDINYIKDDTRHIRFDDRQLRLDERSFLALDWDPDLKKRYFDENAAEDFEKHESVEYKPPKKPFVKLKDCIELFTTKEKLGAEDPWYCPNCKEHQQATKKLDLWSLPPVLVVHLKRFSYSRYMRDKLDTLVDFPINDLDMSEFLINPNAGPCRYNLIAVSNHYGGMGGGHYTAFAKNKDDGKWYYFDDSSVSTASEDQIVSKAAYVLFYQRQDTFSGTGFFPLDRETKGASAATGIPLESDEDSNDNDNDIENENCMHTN
Chain of UniProt O14787 (O14787 whole entry, looked up): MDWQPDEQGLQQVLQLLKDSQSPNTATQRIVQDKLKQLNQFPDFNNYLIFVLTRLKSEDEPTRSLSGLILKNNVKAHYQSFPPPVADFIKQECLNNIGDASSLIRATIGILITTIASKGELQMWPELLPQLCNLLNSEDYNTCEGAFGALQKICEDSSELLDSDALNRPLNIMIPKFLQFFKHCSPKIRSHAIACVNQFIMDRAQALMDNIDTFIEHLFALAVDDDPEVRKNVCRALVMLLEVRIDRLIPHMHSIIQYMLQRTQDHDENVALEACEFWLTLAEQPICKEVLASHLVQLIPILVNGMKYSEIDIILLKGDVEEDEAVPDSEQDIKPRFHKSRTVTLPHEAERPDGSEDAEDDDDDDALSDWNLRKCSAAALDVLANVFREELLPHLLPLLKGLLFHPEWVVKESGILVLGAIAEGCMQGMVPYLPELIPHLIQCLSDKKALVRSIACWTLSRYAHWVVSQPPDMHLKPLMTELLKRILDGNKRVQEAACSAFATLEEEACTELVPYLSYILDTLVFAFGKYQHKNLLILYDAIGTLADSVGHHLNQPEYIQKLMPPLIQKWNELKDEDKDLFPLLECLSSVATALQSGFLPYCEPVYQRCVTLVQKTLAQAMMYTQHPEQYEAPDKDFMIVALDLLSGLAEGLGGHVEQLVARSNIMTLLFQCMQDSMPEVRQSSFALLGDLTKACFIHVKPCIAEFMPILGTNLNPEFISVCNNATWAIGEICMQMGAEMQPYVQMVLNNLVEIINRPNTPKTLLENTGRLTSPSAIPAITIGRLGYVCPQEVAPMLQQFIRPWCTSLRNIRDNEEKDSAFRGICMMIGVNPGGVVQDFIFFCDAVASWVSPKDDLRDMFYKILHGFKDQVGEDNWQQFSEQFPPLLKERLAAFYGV
Chain of UniProt Q8IWV8 (Q8IWV8 whole entry, looked up): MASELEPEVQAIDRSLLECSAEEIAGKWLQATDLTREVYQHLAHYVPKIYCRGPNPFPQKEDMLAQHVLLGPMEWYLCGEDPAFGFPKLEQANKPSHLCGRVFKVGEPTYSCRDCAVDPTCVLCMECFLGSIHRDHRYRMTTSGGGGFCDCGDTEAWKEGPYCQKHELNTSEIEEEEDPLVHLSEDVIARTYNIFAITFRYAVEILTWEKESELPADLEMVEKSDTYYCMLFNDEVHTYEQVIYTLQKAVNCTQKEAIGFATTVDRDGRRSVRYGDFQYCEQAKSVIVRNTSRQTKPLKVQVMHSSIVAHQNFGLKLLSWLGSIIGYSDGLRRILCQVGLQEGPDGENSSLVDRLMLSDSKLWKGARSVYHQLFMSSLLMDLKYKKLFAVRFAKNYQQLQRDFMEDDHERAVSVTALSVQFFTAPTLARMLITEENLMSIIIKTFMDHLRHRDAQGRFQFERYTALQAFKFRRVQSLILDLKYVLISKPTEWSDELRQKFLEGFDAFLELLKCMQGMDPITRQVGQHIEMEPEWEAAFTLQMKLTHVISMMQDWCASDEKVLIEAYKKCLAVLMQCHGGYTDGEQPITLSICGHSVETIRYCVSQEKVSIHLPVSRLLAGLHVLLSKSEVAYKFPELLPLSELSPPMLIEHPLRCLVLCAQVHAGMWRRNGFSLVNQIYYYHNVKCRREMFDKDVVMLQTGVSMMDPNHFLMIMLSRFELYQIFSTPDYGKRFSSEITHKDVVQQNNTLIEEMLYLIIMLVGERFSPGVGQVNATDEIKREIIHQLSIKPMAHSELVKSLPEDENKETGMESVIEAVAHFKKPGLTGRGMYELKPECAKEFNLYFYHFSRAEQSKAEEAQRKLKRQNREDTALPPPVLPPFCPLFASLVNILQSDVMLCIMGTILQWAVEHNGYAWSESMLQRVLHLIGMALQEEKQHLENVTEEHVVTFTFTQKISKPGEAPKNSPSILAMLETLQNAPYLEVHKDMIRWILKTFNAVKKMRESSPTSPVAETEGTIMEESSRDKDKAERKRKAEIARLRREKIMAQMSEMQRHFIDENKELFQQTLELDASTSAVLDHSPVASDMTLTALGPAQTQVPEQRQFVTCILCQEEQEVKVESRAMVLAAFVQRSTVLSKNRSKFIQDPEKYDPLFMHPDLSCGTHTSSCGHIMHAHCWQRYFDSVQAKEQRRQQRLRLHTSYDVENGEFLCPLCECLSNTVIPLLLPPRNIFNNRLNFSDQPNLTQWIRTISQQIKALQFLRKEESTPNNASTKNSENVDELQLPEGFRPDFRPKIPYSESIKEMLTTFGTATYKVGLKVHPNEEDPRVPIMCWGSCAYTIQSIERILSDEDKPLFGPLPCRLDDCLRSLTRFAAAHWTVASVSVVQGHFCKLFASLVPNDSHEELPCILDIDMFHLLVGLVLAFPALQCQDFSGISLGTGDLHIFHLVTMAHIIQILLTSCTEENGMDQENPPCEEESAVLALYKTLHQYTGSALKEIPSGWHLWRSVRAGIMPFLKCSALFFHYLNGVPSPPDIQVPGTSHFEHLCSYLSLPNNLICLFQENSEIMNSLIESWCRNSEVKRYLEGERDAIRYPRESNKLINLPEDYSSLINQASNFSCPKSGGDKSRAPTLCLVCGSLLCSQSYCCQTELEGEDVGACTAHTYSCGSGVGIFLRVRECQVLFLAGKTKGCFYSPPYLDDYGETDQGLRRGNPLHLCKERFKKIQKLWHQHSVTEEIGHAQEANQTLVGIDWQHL
Chain of UniProt Q86WV6 (Q86WV6 whole entry, looked up): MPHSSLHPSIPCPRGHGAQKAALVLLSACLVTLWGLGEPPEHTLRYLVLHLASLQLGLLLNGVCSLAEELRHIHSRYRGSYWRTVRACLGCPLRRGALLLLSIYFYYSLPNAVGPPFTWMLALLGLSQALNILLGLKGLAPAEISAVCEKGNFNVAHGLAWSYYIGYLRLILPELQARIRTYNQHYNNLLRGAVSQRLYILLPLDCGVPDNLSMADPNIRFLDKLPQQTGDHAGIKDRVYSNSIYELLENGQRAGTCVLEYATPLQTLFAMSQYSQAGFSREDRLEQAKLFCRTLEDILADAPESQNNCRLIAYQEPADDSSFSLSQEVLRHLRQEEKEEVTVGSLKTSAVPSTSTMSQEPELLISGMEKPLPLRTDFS
Chain of UniProt Q8TBZ6 (Q8TBZ6 whole entry, looked up): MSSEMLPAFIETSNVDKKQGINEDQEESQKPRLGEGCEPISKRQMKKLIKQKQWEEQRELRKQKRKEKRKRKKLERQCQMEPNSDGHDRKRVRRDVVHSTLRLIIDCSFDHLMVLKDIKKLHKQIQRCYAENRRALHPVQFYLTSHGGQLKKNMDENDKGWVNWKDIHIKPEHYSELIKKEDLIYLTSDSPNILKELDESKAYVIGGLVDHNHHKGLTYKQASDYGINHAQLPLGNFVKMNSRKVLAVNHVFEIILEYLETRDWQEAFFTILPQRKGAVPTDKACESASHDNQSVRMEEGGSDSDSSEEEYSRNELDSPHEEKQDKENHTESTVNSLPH
Chain of UniProt Q15388 (Q15388 whole entry, looked up): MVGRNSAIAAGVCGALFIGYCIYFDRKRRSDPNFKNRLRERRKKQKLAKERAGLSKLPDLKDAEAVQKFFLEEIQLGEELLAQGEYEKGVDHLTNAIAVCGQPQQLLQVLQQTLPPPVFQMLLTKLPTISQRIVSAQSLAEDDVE
Chain of UniProt Q9Y3C0 (Q9Y3C0 whole entry, looked up): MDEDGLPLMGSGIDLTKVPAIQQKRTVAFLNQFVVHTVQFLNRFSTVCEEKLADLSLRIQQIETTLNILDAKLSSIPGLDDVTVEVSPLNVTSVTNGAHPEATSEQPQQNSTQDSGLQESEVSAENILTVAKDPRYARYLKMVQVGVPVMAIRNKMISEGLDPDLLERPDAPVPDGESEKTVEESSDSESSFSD

Target	log2 fold change [1]	log2 fold change (filanesib)	log2 fold change (zotarolimus)	log2 fold change (idasanutlin)	log2 fold change (alisertib)	log2 fold change [2]	log2 fold change (gefitinib)	log2 fold change [3]	log2 fold change (lapatinib)	log2 fold change (pictilisib)	log2 fold change [4]	log2 fold change (crizotinib)	log2 fold change [5]	log2 fold change [6]	log2 fold change (duvelisib)	log2 fold change (gandotinib)	log2 fold change (tozasertib)	log2 fold change [7]	log2 fold change (doramapimod)	log2 fold change (ispinesib)
TMEM173 (UniProt Q86WV6)	-0.177	0.007	0.025	-0.209	-0.073	0.034	-0.013	-0.008	-0.062	-0.037	0.042	0.147	0.041	0.004	0.017	-0.151	0.01	0.078	0.023	0.037
TMEM208 (UniProt Q9BTX3)	-0.131	-0.254	-0.111	-0.137	0.109	0.019	-0.055	-0.146	-0.151	-0.17	-0.09	-0.119	0.134	-0.004	-0.039	0.086	-0.035	0.076	0.019	-0.243
WAPL isoform 3 (UniProt Q7Z5K2)	0.052	-0.009	0.128	-0.027	0.038	-0.273	-0.006	-0.003	0	0.027	0.052	-0.23	0.18	-0.142	0	-0.199	0.052	-0.006	0.017	-0.026
USP9X (UniProt Q93008)	-0.02	-0.017	0.018	-0.096	-0.02	0.029	-0.007	-0.008	-0.027	-0.033	-0.008	-0.159	-0.024	0.033	0.001	-0.125	0	0.053	0.016	-0.058
TNPO2 (UniProt O14787)	-0.022	-0.005	0.065	-0.194	-0.071	-0.069	0.027	-0.038	-0.048	-0.076	0.019	-0.153	0.046	-0.037	0.03	-0.059	0.077	0.048	0.011	-0.14
USP15 (UniProt Q9Y4E8)	0.027	-0.004	0.051	-0.018	-0.043	0.016	0.028	-0.05	-0.021	-0.027	0.04	-0.041	0.05	-0.009	0.01	-0.043	0.056	0.063	-0.045	-0.036
TRMT10A (UniProt Q8TBZ6)	-0.195	-0.134	0.054	-0.081	0.048	-0.006	-0.025	0.028	0.03	0.093	0.012	0.01	0.093	-0.072	0.053	0	-0.031	0.016	-0.023	0.028
UBR2 (UniProt Q8IWV8)	-0.016	0.027	-0.105	0.054	-0.041	0.024	-0.021	0.061	0.052	0.036	0	-0.027	-0.063	0.166	0.008	0	-0.03	0.135	0.073	-0.141
TYW1 (UniProt Q9NV66)	-0.16	-0.01	0.019	-0.023	0	0.095	0.013	-0.006	0	-0.147	0.038	0.143	0.032	0.053	0.035	-0.004	0.037	0.021	0.008	0.179
VPS16 (UniProt Q9H269)	0.018	-0.093	0.033	-0.065	-0.056	-0.009	-0.1	-0.017	-0.006	-0.044	0.035	-0.105	-0.09	0.08	0.023	-0.163	0.033	0.092	0.085	-0.239
TSFM (UniProt P43897)	0.152	-0.146	0.042	0.039	0.047	0.12	0.117	-0.002	-0.006	0.066	-0.083	0.171	0.152	-0.104	0.044	-0.083	-0.033	0.095	-0.095	0.398 (active)
TMEM106B (UniProt Q9NUM4)	0.021	0.06	-0.082	-0.032	-0.012	-0.027	0.04	0.057	-0.005	0.027	-0.024	-0.382 (active)	0.389	-0.054	0.03	-0.021	-0.073	0	0.014	
WASHC3 (UniProt Q9Y3C0)	0.108	-0.061	0.001	0.068	0.077	0.002	-0.014	0.042	-0.029	0.05	-0.014	-0.274 (active)	0.096	-0.039	0.012	-0.041	0.021	0.014	0.048	-0.4 (active)
TOMM20 (UniProt Q15388)	-0.011	-0.213	0.005	-0.022	-0.029	-0.25	0.005	-0.001	0.045	0.007	-0.068	-0.019	0.058	-0.06	0.016	0.116	-0.042	-0.062	-0.025	-0.358 (active)
WDCP (UniProt Q9H6R7)	-0.028	-0.029	0.094	-0.049	-0.074	0.072	-0.061	-0.049	-0.037	0.126	-0.018	0.079	-0.046	-0.024	-0.007	0.047	0.094	0.084	0.005	0.032
VPS51 (UniProt Q9UID3)	0.029	-0.024	-0.01	-0.098	-0.092	0.055	0.019	-0.057	-0.032	0.013	-0.009	-0.096	-0.003	0.05	0.006	-0.04	0.033	0.079	0.008	-0.115
